The nature of assay [1]: qHTS assay to identify small molecule antagonists of the retinoid-related orphan receptor gamma (ROR-gamma) signaling pathway - cell viability counter screen (AID 1159520). Note: nearly all actives have a fitted effect of over 50% in size. Put shortly: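 Cytotoxicity was read from cellular ATP (CellTiter-Glo luminescence) after 16 hr at 37 C with 1 uM doxycycline induction. The inducer was added 2 hr after compound transfer to Tet-on ROR gamma CHO cells.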
In general terms: In qHTS, concentration-response curves come from the screen itself.

For assay [2], the target named is Nuclear receptor ROR-gamma (Homo sapiens) (UniProt P51449). Put plainly: qHTS assay to identify small molecule antagonists of the retinoid-related orphan receptor gamma (ROR-gamma) signaling pathway (AID 1159521;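 note: CHO cells with doxycycline inducible ROR-gamma driving an RORE luciferase reporter; top concentration of the series differs between compounds; nearly all actives have a fitted effect of over 50% in size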). Summed up:
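Luminescence readout (ONE-Glo, 30 min RT) after 16 h doxycycline induction; loss of signal scored as antagonism. CHO cells with TET-inducible RORγ and RORE-LUC reporter; compounds added 2 h before 1 uM final doxycycline.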

Assay [3] in a line: qHTS assay to identify small molecule agonists of the AP-1 signaling pathway - cell viability counter screen (AID 1159525; calls by dose curve; note: nearly all actives have a fitted effect of over 55% in size). Summed up:
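Luminescent ATP readout (Cell Titer Glo, 30 min RT), normalised to DMSO and tetra n-octyl ammonium bromide controls. Cells were ME-180 AP-1-bla in 0.5% dialyzed FBS Opti-MEM, with a 5 h, 37 °C compound exposure.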

A short description of assay [4]: qHTS assay to identify small molecule agonists of the AP-1 signaling pathway (AID 1159526; calls by dose curve).
Assay [5] concerns the target Retinoic acid receptor RXR-alpha (Homo sapiens) (UniProt P19793). Nature of the assay: qHTS assay to identify small molecule agonists of the RXR signaling pathway (AID 1159527; calls by dose curve; note: nearly all actives have a fitted effect of over 35% in size). Put shortly:
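Agonist mode; 9-cis retinoic acid positive control. HEK 293T UAS-bla reporter cells, 2% charcoal-stripped FBS, 16 hr compound exposure at 37 C/5% CO2. LiveBLAzer B/G FRET substrate 2 hr RT; ex 405, em 460/530 nm.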

Assay [6] is described as follows: qHTS assay to identify small molecule agonists of the RXR signaling pathway - cell viability counter screen (AID 1159529). Note: nearly all actives have a fitted effect of over 50% in size. Note: potency is the fitted concentration of half-maximal effect. Put shortly: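 Luminescence from CellTiter-Glo (30 min, RT) measured viability in the same wells as the beta-lactamase reporter readout. Cells: GeneBLAzer RXR-alpha HEK 293T, 2% charcoal-stripped FBS. Compound exposure 16 hr, 37 C.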
A short description of assay [7]: qHTS assay to identify small molecule agonists of the vitamin D receptor (VDR) signaling pathway - cell viability counter screen (AID 743224). Note: nearly all actives have a fitted effect of over 50% in size. Note: potency is the fitted concentration of half-maximal effect. Put shortly:
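VDR-bla cells, 4 h after plating, exposed to compounds for 16 h at 37C; viability then read in the same wells as CellTiter-Glo luminescence after 30 min at room temperature, following the bla FRET read.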

The nature of assay [8]: qHTS assay to identify small molecule antagonists of the vitamin D receptor (VDR) signaling pathway - cell viability counter screen (AID 743225). Note: nearly all actives have a fitted effect of over 50% in size. Note: potency is the fitted concentration of half-maximal effect. Put shortly:
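Viability counter screen run in the same wells as the beta-lactamase reporter assay: HEK 293T VDR-UAS-bla cells, 16 h compound exposure at 37C with 3 nM (final) 1-alpha,25-dihydroxyvitamin D3. CellTiter-Glo luminescence, 30 min, room temperature.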

Assay [9] is described as follows: qHTS assay to identify small molecule agonists of the endoplasmic reticulum stress response signaling pathway - cell viability counter screen (AID 1159517; calls by dose curve; note: nearly all actives have a fitted effect of over 50% in size; note: potency is the fitted concentration of half-maximal effect). Summed up: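 Cells, HeLa ESRE-bla; density, 1,500/well; dosing, 5 hr at 37 C, 5% CO2; readout, CellTiter-Glo luminescence after 30 min RT.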

Inconclusive results are not listed. Values without a mark were called inactive. Calls of active or inactive are those of the source. Unless noted, calls come from the whole dose curve; as a rule, active = well fitted curve in the direction sought with a large enough effect in the repeat runs; inconclusive = weak or mixed curves; inactive = no such curve, though single readings can be large; an effect the other way counts as inactive or inconclusive.

Retinoic acid receptor RXR-alpha (Homo sapiens), sequence (P19793 whole entry, looked up): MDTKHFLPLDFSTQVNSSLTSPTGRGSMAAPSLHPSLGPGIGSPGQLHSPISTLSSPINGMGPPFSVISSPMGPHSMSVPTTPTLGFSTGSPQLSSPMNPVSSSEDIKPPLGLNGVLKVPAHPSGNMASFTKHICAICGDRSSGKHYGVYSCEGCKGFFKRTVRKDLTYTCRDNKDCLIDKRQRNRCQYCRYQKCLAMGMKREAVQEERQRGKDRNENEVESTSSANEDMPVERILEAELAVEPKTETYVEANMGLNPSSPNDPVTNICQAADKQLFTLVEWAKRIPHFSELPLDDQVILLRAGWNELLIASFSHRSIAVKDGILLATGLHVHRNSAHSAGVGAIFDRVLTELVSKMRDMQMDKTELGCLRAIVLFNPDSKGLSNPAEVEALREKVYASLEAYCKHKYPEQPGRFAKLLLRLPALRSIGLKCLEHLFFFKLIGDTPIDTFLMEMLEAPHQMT

`CN(C)CCN1CCOCC1`: the Potency result in [1], in assay [2], in assay [3], in assay [4], in assay [5] and in assay [6] was “inactive” each time.

Regarding `CCN(CC)c1cccc(C)c1`, the Potency entry in assay [1], in assay [2], in assay [3], in assay [4], in assay [5] and in assay [6] was “inactive” in each case.

Regarding `CCOCOCC`, the Potency result in assay [1], in assay [2], in [3], in assay [4], in assay [5] and in assay [6] was “inactive” throughout.

For the compound `CCO[Si](C)(C)OCC`, the Potency result in assay [1], in assay [2], in [3], in assay [4], in assay [5] and in [6] was “inactive” each time.

As for `C=CC(C)C#N` (stereo not drawn), the Potency result in assay [1], in assay [2], in assay [3], in assay [4], in assay [5] and in assay [6] was “inactive” each time.

For `Cc1cncc(C)c1`, the Potency entry in assay [1], in [2], in assay [3], in assay [4], in [5] and in assay [6] was “inactive” each time.

For `CC1(C)C(=O)N(CO)C(=O)N1CO`, the Potency entry in [1], in [2], in [3], in [4], in [5] and in assay [6] was “inactive” throughout.

On to `CCCCCCCC(C)=O`, for which the Potency entry in assay [1], in assay [2], in assay [3], in assay [4], in assay [5] and in assay [6] was “inactive” each time.

As for `OCCC(O)CO` (stereo not drawn), the Potency entry in [1], in [2], in [3], in assay [4], in assay [5] and in assay [6] was “inactive” each time.

As to `CCN(CC)c1ccc(N)cc1`, the Potency in assay [7] was 20 µM (active). Besides, the Potency result in assay [8] and in [9] was “inactive” in each case.

Consider `OCCCc1cccnc1`, for which the Potency result in [1], in assay [2], in assay [3], in [4], in assay [5] and in assay [6] was “inactive” throughout.

As to `CN1CN(C)CN(C)C1`, the Potency entry in assay [1], in assay [2], in assay [3], in [4], in [5] and in [6] was “inactive” each time.

Take `CCCC(CC)CCCCCCCN` (stereo not drawn): the Potency entry in [7], in assay [8] and in assay [3] was “inactive” throughout. In addition, the Potency in assay [9] is 39.9 µM (active).

As to `CC(=O)c1ccccc1N`, the Potency entry in [1], in assay [2], in [3], in assay [4], in assay [5] and in assay [6] was “inactive” each time.

Consider `COc1ccccc1OCCNCC(O)COc1cccc2[nH]c3ccccc3c12` (stereo not drawn), for which the Potency result in assay [9] was “inactive”. Further, the Potency in [6] was 19 µM (active).

In the case of `C/C=C/CO`, the Potency result in assay [1], in assay [2], in assay [3], in assay [4], in assay [5] and in assay [6] was “inactive” each time.

`C[Si](C)O[Si](C)C`: the Potency result in assay [1], in assay [2], in assay [3], in [4], in [5] and in assay [6] was “inactive” in each case.

For `CCCC(C)CCC(C)=O` (stereo not drawn), the Potency result in [1], in assay [2], in [3], in assay [4], in assay [5] and in [6] was “inactive” throughout.

With `Cc1cc(=O)[nH]c(=O)[nH]1`, the Potency result in assay [1], in assay [2], in [3], in assay [4], in [5] and in assay [6] was “inactive” each time.

For the compound `Cn1cccc1`, the Potency entry in [1], in assay [2], in assay [3], in [4], in [5] and in assay [6] was “inactive” each time.

As for `CCOC(OCC)C(=O)c1ccccc1`, the Potency result in assay [1], in assay [2], in assay [3], in assay [4], in assay [5] and in assay [6] was “inactive” each time.

In the case of `CC1=CP(=O)(c2ccccc2)CC1` (stereo not drawn), the Potency result in [1], in assay [2], in assay [3], in assay [4], in assay [5] and in [6] was “inactive” throughout.

On to `COc1cccc(OC)c1O`, for which the Potency entry in assay [1], in assay [2], in assay [3], in [4], in assay [5] and in [6] was “inactive” each time.

In the case of `C=C(C)CCCC`, the Potency result in assay [1], in [2], in assay [3], in assay [4], in assay [5] and in [6] was “inactive” throughout.

`CCCCCCCCCCCCN(CCO)CCO`: the Potency in assay [7] is 30.8 µM (active); in assay [8] it was 43.5 µM (active); in assay [9], 43.5 µM (active); in [6] it was 24.4 µM (active).

As for `CCC(C)c1ccccc1` (stereo not drawn), the Potency result in assay [1], in assay [2], in assay [3], in [4], in [5] and in assay [6] was “inactive” each time.

As for `CCCC(=O)OCC(COC(=O)CCC)OC(=O)CCC`, the Potency entry in [1], in assay [2], in [3], in assay [4], in assay [5] and in assay [6] was “inactive” in each case.

`CC[N+](CC)(CC)Cc1ccccc1`: the Potency entry in assay [1], in [2], in assay [3], in assay [4], in assay [5] and in [6] was “inactive” throughout.

Consider `CCCCCCCCCCCCCc1ccccc1`, for which the Potency entry in [1], in assay [2], in [3], in assay [4], in assay [5] and in [6] was “inactive” each time.

The record behind these values is PubChem BioAssay (Tox21).
